From the supplement of paper PMC11732987, “Enantioselective OTUD7B fragment discovery through chemoproteomics screening and high-throughput optimisation” (Communications Chemistry, 2025)

Experiments:
Experiment in all cases: log2 ratio of Biotin-Ahx-Ub-VS probe labelling (fragment/DMSO); higher = less target engagement (more negative = stronger competition), active = hit call of the paper (q ≤ 0.05, log2 ratio ≤ -1)
Conditions in all cases: compound concentration: 200 uM; treatment time: 3 h
[1] = target: USP34 (UniProt Q70CQ2)
Procedure, shortened: (§1)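 HEK293T lysate, 495 µg per sample in Tris/CHAPS/IGEPAL buffer with protease inhibitors, was treated in triplicate with fragment at 200 µM or vehicle for 3 h and then with Biotin-Ahx-Ub-VS at 0.5 µM final for 1 h. Labelled DUBs were NeutrAvidin-enriched, digested with LysC and trypsin, and run by diaPASEF LC-MS/MS. Spectronaut label-free quantities were global-median-normalised, and values are average log2 fragment/vehicle ratios by unpaired t-test on proteins with ≥2 unique peptides.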

[2] = target: T1, USP36 (UniProt Q9P275)
T1 sequence (whole entry): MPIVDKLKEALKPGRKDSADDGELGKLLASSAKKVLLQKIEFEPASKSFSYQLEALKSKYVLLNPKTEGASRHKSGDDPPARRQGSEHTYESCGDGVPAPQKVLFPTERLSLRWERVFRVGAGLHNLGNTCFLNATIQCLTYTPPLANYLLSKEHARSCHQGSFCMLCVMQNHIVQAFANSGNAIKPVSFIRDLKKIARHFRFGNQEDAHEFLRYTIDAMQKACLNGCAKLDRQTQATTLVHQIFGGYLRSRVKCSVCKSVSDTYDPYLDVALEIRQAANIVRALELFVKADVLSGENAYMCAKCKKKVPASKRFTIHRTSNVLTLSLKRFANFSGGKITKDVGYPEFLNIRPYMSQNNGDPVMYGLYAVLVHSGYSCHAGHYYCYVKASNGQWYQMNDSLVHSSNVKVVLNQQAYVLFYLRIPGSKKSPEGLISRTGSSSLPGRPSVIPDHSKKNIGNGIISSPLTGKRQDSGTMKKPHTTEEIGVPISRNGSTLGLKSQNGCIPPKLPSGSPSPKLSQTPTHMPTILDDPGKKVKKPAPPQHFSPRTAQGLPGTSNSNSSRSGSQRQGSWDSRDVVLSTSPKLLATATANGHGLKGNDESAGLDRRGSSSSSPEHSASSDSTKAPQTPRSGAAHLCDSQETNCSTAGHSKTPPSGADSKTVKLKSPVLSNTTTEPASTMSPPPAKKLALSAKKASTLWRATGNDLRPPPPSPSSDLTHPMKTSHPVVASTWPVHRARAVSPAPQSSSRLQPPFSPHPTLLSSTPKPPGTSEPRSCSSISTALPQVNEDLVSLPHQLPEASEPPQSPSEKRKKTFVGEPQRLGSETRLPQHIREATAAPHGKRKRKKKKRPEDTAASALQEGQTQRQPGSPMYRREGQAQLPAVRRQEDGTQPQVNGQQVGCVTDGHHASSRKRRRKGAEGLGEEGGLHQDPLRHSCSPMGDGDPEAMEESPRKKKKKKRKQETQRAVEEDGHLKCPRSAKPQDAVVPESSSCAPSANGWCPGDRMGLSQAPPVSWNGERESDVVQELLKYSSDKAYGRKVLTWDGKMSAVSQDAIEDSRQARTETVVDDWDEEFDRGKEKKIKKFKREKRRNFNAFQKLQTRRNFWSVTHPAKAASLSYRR
Procedure, shortened: as §1

[3] = target: T2, USP38 (UniProt Q8NB14)
T2 sequence (whole entry): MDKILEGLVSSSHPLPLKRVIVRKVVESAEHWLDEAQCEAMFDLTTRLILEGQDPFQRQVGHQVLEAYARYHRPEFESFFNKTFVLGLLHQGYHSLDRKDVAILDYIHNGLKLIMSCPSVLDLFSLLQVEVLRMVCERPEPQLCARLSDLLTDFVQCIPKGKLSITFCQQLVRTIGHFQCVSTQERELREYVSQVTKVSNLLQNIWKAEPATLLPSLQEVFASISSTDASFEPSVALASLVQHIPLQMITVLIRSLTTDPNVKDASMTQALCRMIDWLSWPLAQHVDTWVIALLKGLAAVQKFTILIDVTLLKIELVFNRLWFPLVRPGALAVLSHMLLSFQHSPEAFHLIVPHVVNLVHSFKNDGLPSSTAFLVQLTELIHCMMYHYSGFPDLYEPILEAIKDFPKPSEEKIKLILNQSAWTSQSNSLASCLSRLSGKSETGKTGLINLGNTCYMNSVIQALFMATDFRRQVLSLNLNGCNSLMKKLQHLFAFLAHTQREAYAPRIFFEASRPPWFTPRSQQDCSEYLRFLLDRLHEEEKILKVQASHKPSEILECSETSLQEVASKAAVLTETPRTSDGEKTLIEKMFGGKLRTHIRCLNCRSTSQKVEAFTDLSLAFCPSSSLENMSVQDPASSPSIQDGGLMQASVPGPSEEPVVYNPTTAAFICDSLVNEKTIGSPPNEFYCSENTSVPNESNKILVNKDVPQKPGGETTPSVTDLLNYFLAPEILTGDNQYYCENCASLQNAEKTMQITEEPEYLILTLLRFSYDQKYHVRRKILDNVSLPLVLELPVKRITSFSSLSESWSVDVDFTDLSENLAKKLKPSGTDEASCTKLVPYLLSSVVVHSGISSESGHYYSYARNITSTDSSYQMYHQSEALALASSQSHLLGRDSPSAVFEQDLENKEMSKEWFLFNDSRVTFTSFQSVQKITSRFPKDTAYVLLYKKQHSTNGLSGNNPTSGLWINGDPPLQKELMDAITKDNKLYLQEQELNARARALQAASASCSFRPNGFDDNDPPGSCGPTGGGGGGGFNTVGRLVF
Procedure, shortened: as §1

[4] = target: T3, USP39 (UniProt Q53GS9)
T3 sequence (whole entry): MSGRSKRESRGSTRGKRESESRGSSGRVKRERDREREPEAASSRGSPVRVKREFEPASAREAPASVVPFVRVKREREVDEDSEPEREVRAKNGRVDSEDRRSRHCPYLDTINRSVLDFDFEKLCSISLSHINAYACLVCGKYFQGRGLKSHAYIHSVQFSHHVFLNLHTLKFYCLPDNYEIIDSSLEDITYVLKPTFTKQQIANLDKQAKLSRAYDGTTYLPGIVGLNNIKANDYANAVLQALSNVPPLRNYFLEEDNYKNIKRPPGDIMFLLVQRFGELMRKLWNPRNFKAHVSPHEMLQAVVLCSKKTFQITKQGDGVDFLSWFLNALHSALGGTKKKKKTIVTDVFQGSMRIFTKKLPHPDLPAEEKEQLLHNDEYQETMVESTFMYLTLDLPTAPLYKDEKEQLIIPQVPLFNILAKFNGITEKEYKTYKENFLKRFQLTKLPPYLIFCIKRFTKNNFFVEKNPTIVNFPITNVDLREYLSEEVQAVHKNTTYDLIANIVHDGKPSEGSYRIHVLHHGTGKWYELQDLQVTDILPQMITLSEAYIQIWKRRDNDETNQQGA
Procedure, shortened: as §1

[5] = target: T4, USP4 (UniProt Q13107)
T4 sequence (whole entry): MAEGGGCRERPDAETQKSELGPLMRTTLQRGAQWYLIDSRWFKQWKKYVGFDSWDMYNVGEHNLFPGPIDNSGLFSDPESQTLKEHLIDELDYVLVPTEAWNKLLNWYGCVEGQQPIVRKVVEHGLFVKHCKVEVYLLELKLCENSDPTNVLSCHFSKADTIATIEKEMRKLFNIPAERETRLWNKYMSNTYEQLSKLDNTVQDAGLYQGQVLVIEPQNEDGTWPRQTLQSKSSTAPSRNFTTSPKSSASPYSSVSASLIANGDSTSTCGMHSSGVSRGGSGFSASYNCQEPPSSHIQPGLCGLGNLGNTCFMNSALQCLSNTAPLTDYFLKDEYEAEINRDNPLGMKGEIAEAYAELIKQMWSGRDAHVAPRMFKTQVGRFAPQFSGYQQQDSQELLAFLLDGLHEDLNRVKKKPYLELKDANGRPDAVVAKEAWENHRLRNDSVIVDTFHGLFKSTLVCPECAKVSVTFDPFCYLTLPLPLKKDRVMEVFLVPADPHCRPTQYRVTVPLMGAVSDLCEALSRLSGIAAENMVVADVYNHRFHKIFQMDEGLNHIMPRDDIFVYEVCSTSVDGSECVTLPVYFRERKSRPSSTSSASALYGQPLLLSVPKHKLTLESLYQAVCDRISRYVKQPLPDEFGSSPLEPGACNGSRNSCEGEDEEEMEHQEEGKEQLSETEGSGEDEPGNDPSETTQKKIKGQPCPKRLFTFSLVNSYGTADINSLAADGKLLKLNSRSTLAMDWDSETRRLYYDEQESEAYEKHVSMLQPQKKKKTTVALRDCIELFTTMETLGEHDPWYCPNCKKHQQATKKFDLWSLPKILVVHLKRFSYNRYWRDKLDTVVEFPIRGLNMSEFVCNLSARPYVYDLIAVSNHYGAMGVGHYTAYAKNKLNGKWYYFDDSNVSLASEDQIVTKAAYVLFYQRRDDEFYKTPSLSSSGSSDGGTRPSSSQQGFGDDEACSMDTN
Procedure, shortened: as §1

Measured: log2 ratio of Biotin-Ahx-Ub-VS probe labelling

Chain of USP34 (Q70CQ2 whole entry, the tested form may be a part): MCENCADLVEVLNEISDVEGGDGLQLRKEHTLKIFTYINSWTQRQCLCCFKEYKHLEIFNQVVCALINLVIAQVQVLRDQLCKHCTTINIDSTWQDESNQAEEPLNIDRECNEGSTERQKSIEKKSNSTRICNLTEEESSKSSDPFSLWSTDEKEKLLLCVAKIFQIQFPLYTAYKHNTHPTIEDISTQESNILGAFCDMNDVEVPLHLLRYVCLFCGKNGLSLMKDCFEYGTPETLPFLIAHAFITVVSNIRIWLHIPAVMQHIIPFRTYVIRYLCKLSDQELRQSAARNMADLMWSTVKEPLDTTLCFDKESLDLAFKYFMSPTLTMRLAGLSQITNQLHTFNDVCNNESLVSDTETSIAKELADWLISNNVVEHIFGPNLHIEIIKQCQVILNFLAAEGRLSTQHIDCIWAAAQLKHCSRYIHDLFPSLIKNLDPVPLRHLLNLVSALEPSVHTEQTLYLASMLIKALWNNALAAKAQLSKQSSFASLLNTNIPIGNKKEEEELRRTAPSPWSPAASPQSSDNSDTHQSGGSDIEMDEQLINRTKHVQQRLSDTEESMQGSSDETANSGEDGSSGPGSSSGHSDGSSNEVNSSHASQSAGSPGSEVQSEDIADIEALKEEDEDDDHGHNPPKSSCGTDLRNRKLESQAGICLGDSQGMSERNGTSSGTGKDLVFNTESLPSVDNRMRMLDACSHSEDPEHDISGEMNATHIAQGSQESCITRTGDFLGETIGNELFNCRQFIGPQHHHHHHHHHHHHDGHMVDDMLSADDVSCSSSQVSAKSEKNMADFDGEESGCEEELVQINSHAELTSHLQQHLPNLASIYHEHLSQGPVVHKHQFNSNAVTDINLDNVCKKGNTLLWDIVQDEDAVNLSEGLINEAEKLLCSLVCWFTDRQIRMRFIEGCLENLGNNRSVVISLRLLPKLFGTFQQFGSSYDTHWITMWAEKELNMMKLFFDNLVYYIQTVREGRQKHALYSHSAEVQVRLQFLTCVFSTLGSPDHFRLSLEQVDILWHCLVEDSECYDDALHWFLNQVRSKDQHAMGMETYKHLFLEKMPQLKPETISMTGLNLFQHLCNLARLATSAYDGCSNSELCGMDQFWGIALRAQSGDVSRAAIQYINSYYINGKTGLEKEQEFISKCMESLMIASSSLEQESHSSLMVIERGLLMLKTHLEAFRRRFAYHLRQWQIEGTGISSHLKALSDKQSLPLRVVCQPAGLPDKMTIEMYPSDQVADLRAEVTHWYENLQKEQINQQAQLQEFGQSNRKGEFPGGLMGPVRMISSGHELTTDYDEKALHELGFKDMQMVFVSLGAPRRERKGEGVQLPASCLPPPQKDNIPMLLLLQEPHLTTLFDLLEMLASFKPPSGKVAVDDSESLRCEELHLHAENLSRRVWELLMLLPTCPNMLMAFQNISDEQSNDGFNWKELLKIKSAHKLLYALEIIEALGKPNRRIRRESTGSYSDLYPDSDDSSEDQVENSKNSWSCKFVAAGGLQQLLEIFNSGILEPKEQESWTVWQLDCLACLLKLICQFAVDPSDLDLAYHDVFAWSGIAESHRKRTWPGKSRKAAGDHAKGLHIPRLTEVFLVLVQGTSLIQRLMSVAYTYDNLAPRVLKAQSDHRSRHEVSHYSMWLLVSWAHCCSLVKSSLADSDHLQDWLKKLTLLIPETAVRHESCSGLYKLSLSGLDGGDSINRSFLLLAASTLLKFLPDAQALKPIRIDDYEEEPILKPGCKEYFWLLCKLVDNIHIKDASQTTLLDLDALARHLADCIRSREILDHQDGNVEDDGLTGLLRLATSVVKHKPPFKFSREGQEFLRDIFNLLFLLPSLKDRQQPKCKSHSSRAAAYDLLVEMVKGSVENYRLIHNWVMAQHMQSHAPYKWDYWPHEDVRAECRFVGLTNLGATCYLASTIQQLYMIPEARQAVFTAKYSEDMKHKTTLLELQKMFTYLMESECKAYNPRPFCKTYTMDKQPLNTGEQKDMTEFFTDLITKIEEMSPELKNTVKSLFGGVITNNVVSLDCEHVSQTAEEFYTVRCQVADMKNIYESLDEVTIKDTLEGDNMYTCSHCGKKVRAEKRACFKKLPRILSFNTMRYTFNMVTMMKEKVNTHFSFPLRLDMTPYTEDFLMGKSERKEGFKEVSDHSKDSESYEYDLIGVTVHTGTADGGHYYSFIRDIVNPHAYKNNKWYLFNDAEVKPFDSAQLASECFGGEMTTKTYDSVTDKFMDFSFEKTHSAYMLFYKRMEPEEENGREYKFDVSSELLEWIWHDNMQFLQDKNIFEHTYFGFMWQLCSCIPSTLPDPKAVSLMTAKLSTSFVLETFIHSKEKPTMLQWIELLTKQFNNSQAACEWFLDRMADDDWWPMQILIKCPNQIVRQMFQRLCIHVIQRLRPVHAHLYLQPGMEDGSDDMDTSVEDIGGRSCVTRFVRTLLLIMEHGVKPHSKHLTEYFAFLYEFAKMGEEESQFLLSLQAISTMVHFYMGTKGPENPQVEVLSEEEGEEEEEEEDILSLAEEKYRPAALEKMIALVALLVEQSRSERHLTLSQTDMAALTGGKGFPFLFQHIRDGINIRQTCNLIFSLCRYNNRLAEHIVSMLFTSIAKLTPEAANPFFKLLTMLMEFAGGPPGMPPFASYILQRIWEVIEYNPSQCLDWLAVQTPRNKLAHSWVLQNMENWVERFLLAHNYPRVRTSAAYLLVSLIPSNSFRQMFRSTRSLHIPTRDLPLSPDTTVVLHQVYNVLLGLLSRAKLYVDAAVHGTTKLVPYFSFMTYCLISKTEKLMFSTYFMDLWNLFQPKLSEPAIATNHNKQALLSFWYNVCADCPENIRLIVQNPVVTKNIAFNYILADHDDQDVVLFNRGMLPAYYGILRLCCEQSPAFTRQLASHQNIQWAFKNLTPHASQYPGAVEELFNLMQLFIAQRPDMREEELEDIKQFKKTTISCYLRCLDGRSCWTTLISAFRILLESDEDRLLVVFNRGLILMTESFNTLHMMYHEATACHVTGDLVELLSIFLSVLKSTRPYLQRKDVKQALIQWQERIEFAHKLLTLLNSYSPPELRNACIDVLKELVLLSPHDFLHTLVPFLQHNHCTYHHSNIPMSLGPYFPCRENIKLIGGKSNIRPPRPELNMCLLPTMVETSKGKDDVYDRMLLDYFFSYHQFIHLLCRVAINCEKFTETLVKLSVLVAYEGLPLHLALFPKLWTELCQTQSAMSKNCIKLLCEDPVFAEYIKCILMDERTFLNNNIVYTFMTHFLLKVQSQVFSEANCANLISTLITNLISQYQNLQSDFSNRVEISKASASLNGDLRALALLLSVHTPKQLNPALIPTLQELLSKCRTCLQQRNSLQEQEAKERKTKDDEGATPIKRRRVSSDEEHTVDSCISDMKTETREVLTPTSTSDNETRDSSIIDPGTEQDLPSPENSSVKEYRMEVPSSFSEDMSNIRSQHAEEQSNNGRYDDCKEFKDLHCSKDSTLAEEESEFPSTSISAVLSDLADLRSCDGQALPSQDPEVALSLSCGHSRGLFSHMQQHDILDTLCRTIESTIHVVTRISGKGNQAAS

CS(=O)(=O)N1CCCN(C(=O)CCl)CC1
inactive: [1] -0.016 | [2] -0.255 | [3] -0.0208 | [4] 0.0871 | [5] -0.0865
